Assay results taken from PubChem BioAssay (NCATS).
Records with an inconclusive call do not appear. A call without a number means that no potency is given here. The source made the active and inactive calls. The call rests on the fitted dose curve; in most records, active means well fitted curve in the direction sought with a large enough effect; inconclusive means small, poorly fitted or top-dose-only effect, or another doubt; inactive means no such curve, though single readings can be large; an effect the other way counts as inactive or inconclusive.

Key:
[1] = qHTS of pediatric cancer cell lines to identify multiple opportunities for drug repurposing: Primary screen for RD cells (AID 1347104); further: nearly all actives have a fitted effect of over 55% in size; further: potency means the concentration at half of the fitted maximal effect
Method in brief: (§1)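 Viability was measured as metabolically active cells after 48 hours of treatment, read by CellTiter-Glo luminescence. Compounds were tested at multiple final concentrations, giving concentration-response curves.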

[2] = qHTS of pediatric cancer cell lines to identify multiple opportunities for drug repurposing: Primary screen for MG 63 (6-TG R) cells (AID 1347105); further: nearly all actives have a fitted effect of over 50% in size; further: potency means the concentration at half of the fitted maximal effect
Method in brief: as §1

[3] = qHTS of pediatric cancer cell lines to identify multiple opportunities for drug repurposing: Primary screen for control Hh wild type fibroblast cells (AID 1347106); further: nearly all actives have a fitted effect of over 55% in size; further: potency means the concentration at half of the fitted maximal effect
Method in brief: (§2)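 Viability after 48 h compound treatment at 37C, 500-1,000 cells/well, read as ATP luminescence with CellTiter-Glo. Primary screens used 11-point (MIPE, 0.78 nM-46 µM) or 8-point (NPC, 0.59 nM-46 µM) final concentrations; follow-up screens used 11-point dilutions.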

[4] = qHTS of pediatric cancer cell lines to identify multiple opportunities for drug repurposing: Primary screen for Rh30 cells (AID 1347107); further: series mostly up to about 46 µM; nearly all actives have a fitted effect of over 75% in size
Method in brief: as §2

[5] = qHTS of pediatric cancer cell lines to identify multiple opportunities for drug repurposing: Primary screen for Rh41 cells (AID 1347108);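 further: series mostly up to about 46 µM; luminescence drop marks cytotoxic hits; nearly all actives have a fitted effect of over 70% in size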
Method in brief: as §1

SMILES: CCOC(C(=O)OCCN(C)C)(c1ccccc1)c1ccccc1
- Potency [1]: inactive
- Potency [2]: inactive
- Potency [3]: inactive
- Potency [4]: inactive
- Potency [5]: inactive

SMILES: c1cc2c(c(N3CCNCC3)c1)OCCO2
- Potency [1]: inactive
- Potency [2]: inactive
- Potency [3]: inactive
- Potency [4]: inactive
- Potency [5]: inactive

SMILES: C[C@H](N)[C@H](O)c1ccc(O)c(O)c1
- Potency [1]: inactive
- Potency [2]: inactive
- Potency [3]: inactive
- Potency [4]: inactive
- Potency [5]: inactive

SMILES: CCC(=O)OC1(c2ccccc2)CCN(C)CC1
- Potency [1]: inactive
- Potency [2]: inactive
- Potency [3]: inactive
- Potency [4]: inactive

SMILES: c1ccc2nc(N3CCNCC3)ccc2c1
- Potency [1]: inactive
- Potency [2]: inactive
- Potency [3]: inactive
- Potency [4]: inactive
- Potency [5]: inactive

SMILES: COP(=O)(OC)C(O)C(Cl)(Cl)Cl (centres undefined)
- Potency [1]: inactive
- Potency [2]: inactive
- Potency [3]: inactive
- Potency [4]: inactive
- Potency [5]: inactive

SMILES: C[C@]12CC[C@H]3[C@@H](CC=C4C[C@@H](O)CC[C@@]43C)[C@@H]1CC[C@@H]2O
- Potency [1]: inactive
- Potency [2]: inactive
- Potency [3]: inactive
- Potency [4]: inactive
- Potency [5]: inactive

SMILES: COc1cc(C[C@@H](C)N)c(OC)cc1C
- Potency [1]: inactive
- Potency [2]: inactive
- Potency [3]: inactive
- Potency [4]: inactive
- Potency [5]: inactive

SMILES: CN(C)CCc1c[nH]c2ccccc12
- Potency [1]: inactive
- Potency [2]: inactive
- Potency [3]: inactive
- Potency [4]: inactive
- Potency [5]: inactive

SMILES: C=CCOC(Cn1ccnc1)c1ccc(Cl)cc1Cl (centres undefined)
- Potency [1]: inactive
- Potency [2]: inactive
- Potency [3]: inactive
- Potency [4]: inactive
- Potency [5]: inactive

SMILES: CCN(CC)CCOC(=O)C(C)(c1ccccc1)c1ccccc1
- Potency [1]: inactive
- Potency [2]: inactive
- Potency [3]: inactive
- Potency [4]: inactive

SMILES: CCOC(=O)c1ncn2c1CN(C)C(=O)c1c(I)cccc1-2
- Potency [1]: inactive
- Potency [2]: inactive
- Potency [3]: inactive
- Potency [4]: inactive
- Potency [5]: inactive

SMILES: O=C(N[C@H]1N=C(c2ccccc2F)c2cccc3c2N(CC3)C1=O)c1cc2ccccc2[nH]1
- Potency [1]: inactive
- Potency [2]: inactive
- Potency [3]: inactive
- Potency [4]: inactive
- Potency [5]: inactive

SMILES: CC[C@H]1C[C@H]2[C@@H]3CCC4=CC(=O)CC[C@@H]4[C@H]3CC[C@]2(C)[C@H]1O
- Potency [1]: inactive
- Potency [2]: inactive
- Potency [3]: inactive

SMILES: CCOP(=S)(OCC)O/N=C(\C#N)c1ccccc1
- Potency [1]: inactive
- Potency [2]: inactive
- Potency [3]: inactive
- Potency [4]: inactive
- Potency [5]: inactive

SMILES: C[C@]12CC[C@H]3[C@@H](CCC4=CC(=O)CC[C@@H]43)[C@@H]1CC[C@@H]2O
- Potency [1]: inactive
- Potency [2]: inactive
- Potency [3]: inactive
- Potency [4]: inactive
- Potency [5]: inactive

SMILES: NC(=O)CN1CCCC1=O
- Potency [1]: inactive
- Potency [2]: inactive
- Potency [3]: inactive
- Potency [4]: inactive
- Potency [5]: inactive

SMILES: CCOC(=O)c1cncn1C(C)c1ccccc1 (centres undefined)
- Potency [1]: inactive
- Potency [2]: inactive
- Potency [3]: inactive
- Potency [4]: inactive
- Potency [5]: inactive

SMILES: O=C(NC(=O)c1c(F)cccc1F)Nc1cc(Cl)c(OC(F)(F)C(F)C(F)(F)F)cc1Cl (centres undefined)
- Potency [1]: inactive
- Potency [2]: inactive
- Potency [3]: inactive
- Potency [4]: inactive
- Potency [5]: inactive

SMILES: COc1ccc(CN2CCNCC2)c(OC)c1OC
- Potency [1]: inactive
- Potency [2]: inactive
- Potency [3]: inactive
- Potency [4]: inactive
- Potency [5]: inactive

SMILES: c1ccc2c(c1)Sc1ccccc1N2CC1CN2CCC1CC2 (centres undefined)
- Potency [1]: 15 µM (active)
- Potency [2]: 21.1 µM (active)
- Potency [3]: 23.7 µM (active)

SMILES: C#C[C@]1(O)C=C[C@H]2[C@@H]3CCC4=CC(=O)CC[C@@H]4[C@H]3CC[C@@]21CC
- Potency [1]: inactive
- Potency [2]: inactive
- Potency [3]: inactive
- Potency [4]: inactive
- Potency [5]: inactive

SMILES: Sc1ccccc1Cl
- Potency [1]: inactive
- Potency [2]: inactive
- Potency [3]: inactive
- Potency [4]: inactive
- Potency [5]: inactive

SMILES: CC1COC2(c3ccccc3Cl)c3cc(Cl)ccc3NC(=O)CN12 (centres undefined)
- Potency [1]: inactive
- Potency [2]: inactive
- Potency [3]: inactive
- Potency [4]: inactive
- Potency [5]: inactive

SMILES: CC(C)[N+](C)(CCC(C(N)=O)(c1ccccc1)c1ccccc1)C(C)C
- Potency [1]: inactive
- Potency [2]: inactive
- Potency [3]: inactive
- Potency [4]: inactive
- Potency [5]: inactive

SMILES: COP(=S)(OC)Oc1ccc(Sc2ccc(OP(=S)(OC)OC)cc2)cc1
- Potency [1]: inactive
- Potency [2]: inactive
- Potency [3]: inactive
- Potency [4]: inactive
- Potency [5]: inactive

SMILES: OC(c1ccccc1)(c1ccccc1)C1CCNCC1
- Potency [1]: inactive
- Potency [2]: inactive
- Potency [3]: inactive
- Potency [4]: inactive
- Potency [5]: inactive

SMILES: CNC(=O)NC(O)C(Cl)(Cl)Cl (centres undefined)
- Potency [1]: inactive
- Potency [2]: inactive
- Potency [3]: inactive
- Potency [4]: inactive
- Potency [5]: inactive

SMILES: C[C@]12C=CC(=O)C=C1CC[C@@H]1[C@@H]2CC[C@@]2(C)[C@H]1CC[C@]2(C)O
- Potency [1]: inactive
- Potency [2]: inactive
- Potency [3]: inactive
- Potency [4]: inactive
- Potency [5]: inactive

SMILES: ClCCCN1CCN(c2cccc(Cl)c2)CC1
- Potency [1]: inactive
- Potency [2]: inactive
- Potency [3]: inactive
- Potency [4]: inactive
- Potency [5]: inactive

SMILES: CC(C)(C)OC(=O)c1ncn2c1[C@@H]1CCCN1C(=O)c1c(Br)cccc1-2
- Potency [1]: inactive
- Potency [2]: inactive
- Potency [3]: inactive
- Potency [4]: inactive
- Potency [5]: inactive

SMILES: COP(=O)(OC)OC=C(Cl)Cl
- Potency [1]: inactive
- Potency [2]: inactive
- Potency [3]: inactive
- Potency [4]: inactive
- Potency [5]: inactive

SMILES: CCCCC1C(=O)NC(=O)N(C2CCCCC2)C1=O (centres undefined)
- Potency [1]: inactive
- Potency [2]: inactive
- Potency [3]: inactive
- Potency [4]: inactive
- Potency [5]: inactive

SMILES: C[C@]12CC[C@H](O)CC1=CC[C@@H]1[C@@H]2CC[C@]2(C)C(=O)CC[C@@H]12
- Potency [1]: inactive
- Potency [2]: inactive
- Potency [3]: inactive
- Potency [4]: inactive
- Potency [5]: inactive

SMILES: CN1C2CCC(C)(C)C1CC(OC(=O)C(O)(c1cccs1)c1cccs1)C2 (centres undefined)
- Potency [1]: inactive
- Potency [2]: inactive
- Potency [3]: inactive
- Potency [4]: inactive
- Potency [5]: inactive

SMILES: CCCOC(=O)Cc1ccc(OCC(=O)N(CC)CC)c(OC)c1
- Potency [1]: inactive
- Potency [2]: inactive
- Potency [3]: inactive
- Potency [4]: inactive
- Potency [5]: inactive

SMILES: Cc1c(Cl)c(=O)oc2cc(OP(=O)(OCCCl)OCCCl)ccc12
- Potency [1]: inactive
- Potency [2]: inactive
- Potency [3]: inactive
- Potency [4]: inactive
- Potency [5]: inactive
